Potency and affinity values are given separately. Results filed as inconclusive are left out. Active and inactive are the calls of the source. How the calls were made is not given here.
Each compound was assayed against CAAX prenyl protease 1 (Saccharomyces cerevisiae (strain ATCC 204508 / S288c)) (UniProt P47154) (assay: yeast CAAX protease Ste24 inhibition – biochemical, S. cerevisiae, plate reader, cherry-pick, dose response (AID 488815;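 further: 0% = neutral control wells and -100% = no enzyme wells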)). Conditions: series mostly up to 10 µM; activity change, negative = inhibition: at the top concentration.
CAAX prenyl protease 1 (Saccharomyces cerevisiae (strain ATCC 204508 / S288c)), sequence (P47154 whole entry, looked up): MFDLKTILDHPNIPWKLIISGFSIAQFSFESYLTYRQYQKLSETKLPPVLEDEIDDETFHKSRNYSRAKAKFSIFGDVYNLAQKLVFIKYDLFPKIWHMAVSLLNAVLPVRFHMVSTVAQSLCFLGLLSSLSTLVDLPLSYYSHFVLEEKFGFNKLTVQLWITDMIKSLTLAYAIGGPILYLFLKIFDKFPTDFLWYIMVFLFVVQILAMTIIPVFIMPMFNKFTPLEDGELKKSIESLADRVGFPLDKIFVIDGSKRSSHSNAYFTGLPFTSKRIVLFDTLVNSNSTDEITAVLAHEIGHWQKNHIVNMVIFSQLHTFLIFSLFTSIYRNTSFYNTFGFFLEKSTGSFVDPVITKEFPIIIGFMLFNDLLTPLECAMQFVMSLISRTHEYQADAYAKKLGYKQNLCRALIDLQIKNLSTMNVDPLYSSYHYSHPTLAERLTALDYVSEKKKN

Activity change, negative = inhibition, inactive:
Cc1nc(N2CCOCC2)c2cc(-c3ccccc3)sc2n1 12.8%, CN(C)CCN(C(=O)c1ccc2ccccc2c1)c1nc2ccc(F)cc2s1 41.2%, Cc1nc(-c2ccc(Cl)cc2)sc1C1(C)CC(c2ccccc2Br)=NO1 (configuration not stated) 29.5%, Cc1ccc(/C=N/NC(=O)c2nnn(-c3nonc3N)c2C(C)C)o1 12.8%, Cc1nc(SC(C(=O)c2ccccc2)c2ccccc2)nc2ccccc12 (configuration not stated) 23%, CCn1c(C)nc2c(=O)oc3ccccc3c21 4.3%, CCCOc1ccccc1C(=O)NCCCC(=O)O 0.511%, O=C(COC(=O)c1ccc(S(=O)(=O)N2CCCC2)cc1)NCc1ccccc1 33.6%, Cc1cc2cc(C(=O)N3CCc4c([nH]c5ccccc45)C3c3ccccn3)ccc2o1 (configuration not stated) -6.72%, CCSCCOC(=O)C1=C(C)NC(=O)NC1c1ccccc1 (configuration not stated) 21.6%, COC(C/C=C/[C@@H](O)[C@H](C)OCc1ccccc1)OC 22.6%, COc1cc2c(cc1OC)C(C)N(C(=O)c1cc3c(=O)oc4ccc(C)cc4c3s1)CC2 (configuration not stated) 15.4%, COc1ccccc1CC(=O)Nc1ccc2c(C)cc(=O)oc2c1 -51.4%, O=C(c1cnc(Cl)c(Cl)c1)N1CCC(Cc2ccccc2)CC1 16.9%, COC(C[C@@H]1O[C@@H]1C(=O)[C@@H](C)OCc1ccccc1)OC 36.5%, COc1ccc(Br)cc1C(=O)Nc1cc(C)cc(C)c1 16.2%, CCN(CC)CCN(C(=O)c1ccc2ccccc2c1)c1nc2ccc(F)cc2s1 18.9%, COc1ccccc1-n1c(-c2ccccc2)c[nH]c1=S 24.9%, CC(C)c1cccc(OCC(=O)Nc2ccc(S(=O)(=O)Nc3ccccn3)cc2)c1 -3.69%, CCCCCCCCNC(C)C(O)c1ccc(SC(C)C)cc1 (configuration not stated) 19.5%, CN(C(=O)COC(=O)c1cc([N+](=O)[O-])ccc1Sc1ccccc1)C1CCS(=O)(=O)C1 (configuration not stated) 25.6%, COc1ccc(-n2c(SCc3ccc([N+](=O)[O-])cc3)nnc2-c2ccc(C)cc2)cc1 -0.524%
